VACV mCherry inh = inhibitors of vaccinia virus infection (mCherry reporter signal); 0.63% of 310,000 active; Vaccinia virus mCherry reporter infection, fluorescence; AID 720579; Potency, µM (series often up to 36.5 µM), for inactives: top-dose activity change, negative = inhibition, usual class: inhibitors; calls by dose curve; tested in A549 cells; further: potency means the concentration at half of the fitted maximal effect; nearly all actives have a fitted effect of over 35% in size
Vaccinia Venus = vaccinia inhibition (Venus reporter) | Potency, µM (top dose mostly 36.5 µM), for inactives: at the top dose activity change, negative = inhibition, hits mostly inhibitors | Vaccinia virus Venus reporter expression, fluorescence | 0.46% of 330,000 active; calls by dose curve; tested in A549 cells; further: potency means the concentration at half of the fitted maximal effect; nearly all actives have a fitted effect of over 30% in size
LASV entry inh = inhibitors of Lassa virus binding or cell entry; Potency, µM (highest dose often 37.9 µM), inactives show at the highest dose activity change, negative = inhibition, most hits filed as inhibitors; AID 540256; Lassa virus pseudotype entry inhibition, cell reporter; 1.2% of 300,000 active; calls by dose curve; tested in HEK293 cells; further: potency means the concentration at half of the fitted maximal effect; nearly all actives have a fitted effect of over 50% in size
MARV entry inh = Marburg virus entry inhibition. Marburg virus pseudotyped entry inhibition, cell reporter. Potency, µM (highest dose often 37.8 µM), for the others: at the highest dose activity change, negative = inhibition, usual class: inhibitors. 1.8% of 300,000 active; calls by dose curve; tested in HEK293 cells; further: potency means the concentration at half of the fitted maximal effect
HCMV antiviral = inhibitors of human cytomegalovirus; 4.5% of 410,000 active; AID 1259415; activity change, negative = inhibition, % at 57.5 µM; HFF cells, HCMV-luciferase reporter, 72 h; stronger effect = lower value; in the data active means activity change below about -60%; inconclusive means no clear call, values can overlap the other calls; inactive means above about -39%
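Steps: HFFs plated, 16 h 37C; compounds added; HCMV-luciferase added to MOI 1 PFU/cell; 72 h 37C; OneGlo reagent, 5 min room temperature; luminescence read, normalized to controls.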
FMDV inh = blocks foot and mouth disease virus; FMDV antiviral cell-based qHTS; Potency, µM (doses to about 57.9 µM), inactives show at the top dose activity change, negative = inhibition, actives largely listed as inhibitors; 1.2% of 410,000 active; AID 1159524; calls by dose curve; tested in HEK293T cells; further: read-out not given here; potency means the concentration at half of the fitted maximal effect; nearly all actives have a fitted effect of over 45% in size
* marks the source's active call; other numbers are inactive results; [ ] = another dose, or the depositor's remark. Rows were chosen to be rich in hits. Some 6.5% of all compounds tested hit in one or more screens of this group. On the % scale 0 is the no-effect control and ±100 the full control effect.

What do the screens show for `FC(F)(F)c1ccccc1NC(=S)N1CCc2ccccc2C1`?
LASV entry inh: inconclusive; MARV entry inh: inconclusive; HCMV antiviral: -26.8; FMDV inh: -2.1%

What do the screens show for `CC(NC(=O)c1ccccc1Cl)NC(=O)c1ccccc1Cl`?
HCMV antiviral: 59.0; FMDV inh: -12.6%

Results for Cc1ccc(-c2nnc(Nc3ccc4c(c3)OCO4)c3ccccc23)cc1S(N)(=O)=O ?
VACV mCherry inh: inconclusive; Vaccinia Venus: -18.3%; LASV entry inh: -28.0%; MARV entry inh: inconclusive; HCMV antiviral: -73.2*; FMDV inh: 37.2%

Results for COc1ccc(/C=C2\SC(=S)N(CCCC(=O)N3CCN(C)CC3)C2=O)cc1OC ?
VACV mCherry inh: inactive; Vaccinia Venus: 9.9%; LASV entry inh: -2.0%[46.1 µM]; MARV entry inh: -3.2%[46.1 µM]; HCMV antiviral: 3.8; FMDV inh: 18.3%

How did CCN1C(=O)[C@H]2[C@H]3[C@H](O)[C@H](O)C/C(=N/OC[C@@H]4O[C@H](c5ccccc5)C=C[C@@H]4Oc4ccc(OC)cc4)[C@@H]3CC[C@@H]2C1=O do in these assays?
MARV entry inh: -28.3%[14.2 µM]

How did COc1ccc(N(CC(=O)N/N=C/c2ccc(F)cc2)S(=O)(=O)c2ccccc2)cc1 do in these assays?
VACV mCherry inh: -31.4%; Vaccinia Venus: -22.9%; LASV entry inh: inconclusive; MARV entry inh: inconclusive; HCMV antiviral: -68.7*; FMDV inh: -2.3%

Results for CO/N=C/c1ccc(Oc2ccc([N+](=O)[O-])cc2[N+](=O)[O-])c(OC)c1 ?
VACV mCherry inh: inactive; Vaccinia Venus: -21.5%; LASV entry inh: inconclusive; MARV entry inh: inconclusive; HCMV antiviral: 21.4; FMDV inh: -7.0%

How did CC(=O)OC[C@H]1O[C@H](CC=NO[C@H](C)CN2CCCCc3nc(C)c(C)cc32)C=C[C@@H]1OC(C)=O do in these assays?
MARV entry inh: -20.6%[14.2 µM]

What do the screens show for `O=C1NCCCc2c1oc1ccc(O)cc21`?
LASV entry inh: inconclusive; MARV entry inh: inconclusive; HCMV antiviral: -62.6*; FMDV inh: 52.5%

How did CC1(C)CC(=O)C2=C(C1)N=C1c3ccccc3C(=O)C1C2c1ccc(Cl)cc1 (centres undefined) do in these assays?
VACV mCherry inh: inconclusive; Vaccinia Venus: inconclusive; LASV entry inh: inconclusive; MARV entry inh: inconclusive; HCMV antiviral: -71.1*; FMDV inh: inconclusive

Results for CCN(C(=O)Cn1nc(Cc2ccncc2)c2ccccc2c1=O)c1ccc(OC)cc1 ?
VACV mCherry inh: -17.6%; Vaccinia Venus: -11.4%; LASV entry inh: 11.6%[46.1 µM]; MARV entry inh: inconclusive; HCMV antiviral: -20.5; FMDV inh: -9.0%

How did Cc1cc(C)cc(N/C(N)=N/c2nc(C)cc(C)n2)c1 do in these assays?
VACV mCherry inh: -24.7%; Vaccinia Venus: inconclusive; LASV entry inh: 20.6µM*; MARV entry inh: inconclusive; HCMV antiviral: 38.3; FMDV inh: -28.0%

Results for Cc1ccc(C)c(CN2CCC(CNC(=O)c3cc4ccc5cccnc5c4[nH]3)CC2)c1 ?
VACV mCherry inh: inconclusive; Vaccinia Venus: -18.7%; LASV entry inh: -8.6%[46.1 µM]; HCMV antiviral: inconclusive; FMDV inh: -4.9%

What do the screens show for `NCCCCC(NC(CCc1ccccc1)C(=O)O)C(=O)N1CCCC1C(=O)O` (centres undefined)?
VACV mCherry inh: -5.2%; Vaccinia Venus: inconclusive; FMDV inh: -7.4%

What do the screens show for `O=C(O)c1cccs1`?
VACV mCherry inh: -10.9%; Vaccinia Venus: -3.6%

Results for CC(C)N(Cc1ccccc1)C(=O)CN1C(=O)COc2ccc(S(=O)(=O)N3CCCCCC3)cc21 ?
VACV mCherry inh: -3.0%; Vaccinia Venus: -17.8%; LASV entry inh: -26.6%[46.1 µM]; MARV entry inh: -21.2%[46.1 µM]; HCMV antiviral: -81.0*; FMDV inh: -3.3%

How did Cc1cc(S(=O)(=O)NCc2ccccc2)ccc1OCC(=O)Nc1cccc([N+](=O)[O-])c1 do in these assays?
VACV mCherry inh: inconclusive; Vaccinia Venus: inconclusive; LASV entry inh: inconclusive; MARV entry inh: 11.6µM*; HCMV antiviral: -8.2; FMDV inh: -20.4%

How did COc1ccc(CNC(=O)O[C@H]2CC[C@@]34CCCN3C(=O)CCC[C@H]4[C@H]2Cc2ccccc2)cc1OC do in these assays?
HCMV antiviral: 10.0

What do the screens show for `O=C(c1ccc(F)cc1)N1CCc2c([nH]c3ccccc23)C1c1ccc(Cl)cc1` (centres undefined)?
VACV mCherry inh: -4.1%; Vaccinia Venus: -13.2%; LASV entry inh: inconclusive; HCMV antiviral: -65.9*; FMDV inh: -21.0%

Results for O=C(O)c1ccc2c(=O)n3cc(C(=O)c4ccccc4O)cc(Cl)c3nc2c1 ?
HCMV antiviral: -79.8*; FMDV inh: 0.0%

What do the screens show for `COc1cccc(/C=N/NC(=O)N/N=C/c2cccc(OC)c2O)c1O`?
VACV mCherry inh: -12.7%; Vaccinia Venus: -18.7%; LASV entry inh: inconclusive; MARV entry inh: 4.47µM*; HCMV antiviral: -13.0; FMDV inh: 6.8%

How did O=C(Nc1ccc2nc(-c3ccccc3)[nH]c2c1)c1cccs1 do in these assays?
VACV mCherry inh: -11.6%; Vaccinia Venus: -13.6%; LASV entry inh: -16.3%; MARV entry inh: -3.6%; HCMV antiviral: -79.4*

Results for Cn1c(-c2cccnc2)cc2cnc(Nc3ccc4c(c3)OCO4)cc21 ?
HCMV antiviral: 21.9

What do the screens show for `CC(C(=O)Nc1sc2c(c1C(=O)NCC1CCCO1)CCC2)N1C(=O)c2ccccc2C1=O` (centres undefined)?
VACV mCherry inh: -19.0%; Vaccinia Venus: -10.8%; LASV entry inh: -8.6%; MARV entry inh: inconclusive; HCMV antiviral: -100.2*; FMDV inh: -27.0%

How did Cc1ccc(-c2nnc(SCC(=O)NC3CCCC3)nc2-c2ccc(C)cc2)cc1 do in these assays?
VACV mCherry inh: -15.4%; Vaccinia Venus: -16.6%; LASV entry inh: -2.1%[46.1 µM]; HCMV antiviral: -8.8; FMDV inh: -16.1%

Results for N#CCSc1nc2c(sc(=S)n2Cc2ccco2)c(=O)n1-c1ccc(F)cc1 ?
LASV entry inh: -9.5%; MARV entry inh: inconclusive; HCMV antiviral: -106.9*; FMDV inh: inconclusive

What do the screens show for `O=C(COc1coc(CN2CCN(c3ccccc3)CC2)cc1=O)Nc1ccccc1`?
VACV mCherry inh: -8.7%; Vaccinia Venus: -3.1%; LASV entry inh: -15.9%; MARV entry inh: 1.3%; HCMV antiviral: 10.0; FMDV inh: -20.5%
